Assay results: PubChem BioAssay (NCATS)
Records with an inconclusive call do not appear. Calls of active or inactive are those of the source. Unless noted, calls come from the whole dose curve; as a rule, active = well fitted curve in either direction with a large enough effect (not every such curve was filed as active); inconclusive = small, poorly fitted or top-dose-only effect, or another doubt; inactive = flat fitted curve, though single readings scatter.

Key:
[1] = AP1 Signaling Pathway (AID 357);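 note: ME-180 reporter cells stimulated with EGF at its EC50 level; % is set by controls: 0 for no effect and ±100 for the full control effect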
Procedure, shortened: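 First, ME-180 AP-1-bla cells were cultured overnight at 37 °C in low-serum Opti-MEM. Next, titrated compounds with EC50 EGF were incubated 5 hours. Finally, CCF4 was added for 2.5 hours and the 460/530 nm ratio recorded.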

[2] = molecular target: Cytochrome P450 1A2 (Homo sapiens) (UniProt P05177); assay: p450-cyp1a2 (AID 410; calls by dose curve;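 note: -100% = full effect of reference inhibitor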)
Procedure, shortened: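 20nM CYP1A2 with 100uM Luciferin-ME (at Km) in 100mM KPO4; compound preincubated 10 min, NADPH regeneration added, 60 min at room temperature. Luciferin quantified by luminescence after detection reagent; normalized to 57 uM furafylline.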

[3] = NFAT Signaling Pathway (AID 444); conditions: Jurkat NFAT-bla M1, carbachol, beta-lactamase ratio, 5 h; at 17.2 µM (top of the series) unless noted;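 note: carbachol stimulus at about its EC50 of 1 µM final; % is set by controls: 0 for no effect and ±100 for the full control effect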
Procedure, shortened: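 Jurkat cells carrying an NFAT-driven β-lactamase reporter and co-transfected muscarinic M1 receptor were treated with compound plus carbachol (1 uM final, an EC50 level) for 5 h at 37 °C. CCF4 loading followed for 1 h at RT; 460/530 nm ratio gave %activity.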

[4] = Stat Signaling Pathway (AID 446);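 note: ME-180 cervical cancer cells given 40 pM IL-6 alongside compound; SIE-controlled beta-lactamase reporter measured as 460/530 nm FRET emission ratio; % is set by controls: 0 for no effect and ±100 for the full control effect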
Procedure, shortened: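 ME-180 cells carrying a SIE-driven beta-lactamase reporter are stimulated with 40 pM IL-6 for 5 h at 37C in the presence of compound. The 460/530 nm FRET substrate ratio is read after 2.5 h at RT. Data are normalised to 300 pM IL-6 and to 125 nM JAK inhibitor controls.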

[5] = molecular target: Glucocorticoid receptor (Homo sapiens) (UniProt P04150); assay: GR-GFP Redistribution (AID 450;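 active = compounds whose dose series gives a full or clear partial fitted curve of increased nuclear translocation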; note: potency is the fitted concentration of half-maximal effect); conditions: U2OS GR-GFP nuclear translocation, laser cytometry, 2 h
[6] = molecular target: Glucocorticoid receptor (Homo sapiens) (UniProt P04150); assay: GR-EFC Redistribution (AID 451; calls by dose curve; note: potency is the fitted concentration of half-maximal effect); conditions: CHO-K1 GR-EFC translocation, beta-gal luminescence, 2 h
Procedure, shortened: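 CHO-K1 cells stably expressing nuclear-localized β-gal enzyme acceptor and GR fused C-terminally to the enzyme donor fragment; ligand-driven nuclear translocation restores β-gal by complementation. Compounds titrated up to 46 uM final, 2 h at 37 °C; luminescence read.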

[7] = molecular target: Mitogen-activated protein kinase 10 (Mus musculus) (UniProt Q61831); assay: JNK3 AlphaScreen Assay (AID 530);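 note: kinase came from lysate of stimulated human HepG2 cells; signal reports phosphorylation of biotinylated GST-cJun 1-79 at Ser73 with 10 µM ATP; % is set by controls: 0 for no effect and ±100 for the full control effect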
Procedure, shortened: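 Inhibitors reduce antibody binding to phosphorylated biotin-cJun, lowering AlphaScreen luminescence. Lysates from HepG2 cells pre-activated by IL-1beta plus TNF-alpha supplied JNK3; compounds were titrated.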

[8] = molecular target: 3',5'-cyclic-AMP phosphodiesterase 4B (Homo sapiens) (UniProt Q07343); assay: qHTS Assay for Inhibitors of PDE-IV (AID 607; active = well fitted activation curve with a large enough effect in the main read-out, with a control signal flat, not every such curve was filed as active; note: % of control where 0% means no effect)
Procedure, shortened: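 HEK293 ACTOne cells with CNG channel (1000/well), endogenous PDE4; membrane potential dye, compounds up to 22.9 uM final. Fluorescence Ex 535/Em 590; RO 20-1724 (100 uM final) as reference.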

[9] = molecular target: Cytochrome P450 2C9 (Homo sapiens) (UniProt P11712); assay: qHTS Assay for Inhibitors and Substrates of Cytochrome P450 2C9 (AID 883; active = well fitted curve in the direction sought with a large enough effect; an effect the other way counts as inactive or inconclusive; note: % is set by controls: 0 for no effect and ±100 for the full control effect; nearly all actives have a fitted effect of over 60% in size)
Procedure, shortened: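 Human CYP2C9 (10nM) hydroxylated Luciferin-H (100uM, at its KM) to luciferin in 25mM KPO4. Compound was preincubated 10 min at 37C, then NADPH regeneration started a 60 min reaction at 37C. Luminescence was read after detection reagent, normalized to 57uM sulphaphenazole.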

[10] = molecular target: Ubiquitin carboxyl-terminal hydrolase 1 (Homo sapiens) (UniProt O94782); assay: Inhibitors of USP1/UAF1: Pilot qHTS (AID 504865; active = well fitted curve in the direction sought with a large enough effect; an effect the other way counts as inactive or inconclusive;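 note: rhodamine fluorescence freed from ubiquitin-rhodamine substrate followed over time; top concentration of the series differs between compounds; % is set by controls: 0 for no effect and ±100 for the full control effect; nearly all actives have a fitted effect of over 35% in size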)
Procedure, shortened: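 Deubiquitinase activity followed as kinetic rhodamine fluorescence release from 150 nM Ub-Rho. 1 nM USP1/UAF1 with compound, after 15 min room-temperature preincubation, in HEPES pH 7.8 buffer containing TCEP, EDTA, BSA and Tween-20.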

Chain of Glucocorticoid receptor (Homo sapiens) (P04150 whole entry, looked up, the tested form may be a part): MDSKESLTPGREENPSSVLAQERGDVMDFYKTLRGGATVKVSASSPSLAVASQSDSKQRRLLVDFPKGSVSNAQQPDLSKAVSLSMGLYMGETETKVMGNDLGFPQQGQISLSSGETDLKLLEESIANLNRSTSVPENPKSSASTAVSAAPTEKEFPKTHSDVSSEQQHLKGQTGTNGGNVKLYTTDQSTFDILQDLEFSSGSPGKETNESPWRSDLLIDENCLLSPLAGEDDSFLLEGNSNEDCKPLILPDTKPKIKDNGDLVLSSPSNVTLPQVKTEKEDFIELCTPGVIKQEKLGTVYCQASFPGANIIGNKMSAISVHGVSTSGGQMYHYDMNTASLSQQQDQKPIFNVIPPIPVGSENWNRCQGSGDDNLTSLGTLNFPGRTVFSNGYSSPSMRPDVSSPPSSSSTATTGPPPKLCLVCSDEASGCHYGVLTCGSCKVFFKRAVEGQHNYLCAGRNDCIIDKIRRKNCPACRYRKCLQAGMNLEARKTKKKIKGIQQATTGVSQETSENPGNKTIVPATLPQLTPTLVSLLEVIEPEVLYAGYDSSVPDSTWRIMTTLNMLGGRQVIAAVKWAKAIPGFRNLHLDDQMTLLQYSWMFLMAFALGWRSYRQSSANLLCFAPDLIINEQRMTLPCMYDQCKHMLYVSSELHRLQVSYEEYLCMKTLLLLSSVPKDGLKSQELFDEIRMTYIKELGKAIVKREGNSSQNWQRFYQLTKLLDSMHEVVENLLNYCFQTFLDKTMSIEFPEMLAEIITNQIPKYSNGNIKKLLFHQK
Chain of Cytochrome P450 1A2 (Homo sapiens) (P05177 whole entry, looked up): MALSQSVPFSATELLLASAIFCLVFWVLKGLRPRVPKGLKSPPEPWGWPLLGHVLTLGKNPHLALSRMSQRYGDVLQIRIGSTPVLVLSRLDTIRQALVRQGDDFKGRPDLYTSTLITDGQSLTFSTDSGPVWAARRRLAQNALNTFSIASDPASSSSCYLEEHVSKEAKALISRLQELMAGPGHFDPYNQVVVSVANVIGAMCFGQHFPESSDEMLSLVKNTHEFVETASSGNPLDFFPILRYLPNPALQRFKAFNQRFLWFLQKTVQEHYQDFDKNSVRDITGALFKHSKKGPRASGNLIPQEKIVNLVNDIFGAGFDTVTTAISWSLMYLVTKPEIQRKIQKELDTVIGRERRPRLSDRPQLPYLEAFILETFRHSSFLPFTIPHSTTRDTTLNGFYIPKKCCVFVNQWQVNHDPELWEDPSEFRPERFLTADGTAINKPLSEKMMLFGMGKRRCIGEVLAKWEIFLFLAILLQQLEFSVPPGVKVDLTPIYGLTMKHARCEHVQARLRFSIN
Chain of Ubiquitin carboxyl-terminal hydrolase 1 (Homo sapiens) (O94782 whole entry, looked up): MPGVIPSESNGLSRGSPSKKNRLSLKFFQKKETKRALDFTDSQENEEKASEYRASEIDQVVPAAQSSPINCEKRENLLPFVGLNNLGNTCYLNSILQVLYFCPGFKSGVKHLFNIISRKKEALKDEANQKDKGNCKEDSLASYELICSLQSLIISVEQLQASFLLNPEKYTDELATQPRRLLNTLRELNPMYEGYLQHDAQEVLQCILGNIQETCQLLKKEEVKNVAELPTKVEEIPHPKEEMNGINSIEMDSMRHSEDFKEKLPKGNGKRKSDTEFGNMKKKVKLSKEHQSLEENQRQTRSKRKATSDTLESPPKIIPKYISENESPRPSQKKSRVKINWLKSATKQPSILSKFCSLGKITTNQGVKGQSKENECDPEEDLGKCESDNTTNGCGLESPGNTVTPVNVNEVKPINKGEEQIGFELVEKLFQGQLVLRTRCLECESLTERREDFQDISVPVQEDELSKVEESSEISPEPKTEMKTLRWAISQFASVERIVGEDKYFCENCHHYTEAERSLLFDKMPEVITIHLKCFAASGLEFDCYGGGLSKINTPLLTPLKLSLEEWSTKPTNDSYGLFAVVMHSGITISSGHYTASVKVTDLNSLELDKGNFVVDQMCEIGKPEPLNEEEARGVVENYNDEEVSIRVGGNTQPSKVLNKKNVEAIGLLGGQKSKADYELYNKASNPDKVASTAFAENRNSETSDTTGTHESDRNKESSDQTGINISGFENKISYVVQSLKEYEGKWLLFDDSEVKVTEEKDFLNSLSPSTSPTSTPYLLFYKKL
Chain of 3',5'-cyclic-AMP phosphodiesterase 4B (Homo sapiens) (Q07343 whole entry, looked up): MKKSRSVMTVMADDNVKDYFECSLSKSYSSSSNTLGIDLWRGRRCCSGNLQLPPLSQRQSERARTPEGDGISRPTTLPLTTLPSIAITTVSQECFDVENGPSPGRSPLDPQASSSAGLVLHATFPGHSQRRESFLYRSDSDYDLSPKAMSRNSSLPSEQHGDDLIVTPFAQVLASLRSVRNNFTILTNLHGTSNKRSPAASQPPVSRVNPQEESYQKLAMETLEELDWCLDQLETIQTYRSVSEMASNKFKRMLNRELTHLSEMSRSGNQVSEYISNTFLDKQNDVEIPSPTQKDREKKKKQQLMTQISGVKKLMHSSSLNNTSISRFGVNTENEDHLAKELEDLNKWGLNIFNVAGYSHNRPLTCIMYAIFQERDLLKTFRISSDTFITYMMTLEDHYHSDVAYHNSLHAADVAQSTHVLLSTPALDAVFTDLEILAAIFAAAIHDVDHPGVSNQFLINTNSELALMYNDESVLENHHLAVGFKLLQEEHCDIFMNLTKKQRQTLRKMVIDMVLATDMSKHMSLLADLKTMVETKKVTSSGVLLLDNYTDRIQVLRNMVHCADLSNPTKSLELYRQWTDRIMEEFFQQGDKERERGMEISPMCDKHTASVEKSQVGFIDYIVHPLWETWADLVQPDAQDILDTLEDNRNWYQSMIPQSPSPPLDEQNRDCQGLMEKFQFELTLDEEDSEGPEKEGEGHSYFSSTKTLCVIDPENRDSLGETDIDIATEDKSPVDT
Chain of Cytochrome P450 2C9 (Homo sapiens) (P11712 whole entry, looked up): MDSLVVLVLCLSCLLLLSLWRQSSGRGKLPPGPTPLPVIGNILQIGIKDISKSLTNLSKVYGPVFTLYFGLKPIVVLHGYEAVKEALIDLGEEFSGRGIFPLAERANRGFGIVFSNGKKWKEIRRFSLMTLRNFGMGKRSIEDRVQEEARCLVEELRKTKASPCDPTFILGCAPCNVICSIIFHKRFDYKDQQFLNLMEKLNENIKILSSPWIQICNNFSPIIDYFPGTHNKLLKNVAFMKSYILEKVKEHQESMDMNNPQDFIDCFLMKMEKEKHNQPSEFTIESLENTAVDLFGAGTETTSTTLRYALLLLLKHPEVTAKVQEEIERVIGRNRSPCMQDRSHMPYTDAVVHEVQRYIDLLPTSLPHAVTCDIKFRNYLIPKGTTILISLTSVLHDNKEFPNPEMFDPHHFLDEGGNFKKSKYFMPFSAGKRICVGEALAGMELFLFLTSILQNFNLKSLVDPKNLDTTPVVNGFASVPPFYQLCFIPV

C[C@@]12CC[C@@H]3c4ccc(O)cc4CC[C@H]3[C@H]1C[C@@H](O)[C@H]2O
inactive: outcome [1] | Potency [2] | activity change, negative = inhibition [3] -13% | outcome [4] | Potency [5] > 20.6 µM | Potency [6] > 20.6 µM | Potency [7] | outcome [8] | Potency [9] | Potency [10]
